Shown are actives, neighbours in structure and some others; about 5.7% of the full set was active somewhere.
JMJD2A Tudor – qHTS Assay for Inhibitors of JMJD2A-Tudor Domain; AlphaScreen JMJD2A-Tudor / H3K4me3 peptide binding; 390,000 compounds, 4.4% hits; Lysine-specific demethylase 4A (Homo sapiens), O75164; Potency, µM (highest dose often 114 µM), for the others: top-dose activity change, negative = inhibition, actives largely listed as inhibitors; note: potency is the fitted concentration of half-maximal effect; % is set by controls: 0 for no effect and ±100 for the full control effect; nearly all actives have a fitted effect of over 50% in size
HP1b chromo inh – HTS for Inhibitors of HP1-beta Chromodomain Interactions with Methylated Histone Tails; Chromobox protein homolog 1 (Homo sapiens), P83916; AlphaScreen HP1-beta / biotin-H3K9me3 peptide binding; Potency, µM (doses to about 114 µM), for inactives: at the top dose activity change, negative = inhibition, usual class: inhibitors; 390,000 compounds, 0.56% hits; note: potency is the fitted concentration of half-maximal effect; nearly all actives have a fitted effect of over 70% in size
Target sequence (P83916 whole entry, looked up): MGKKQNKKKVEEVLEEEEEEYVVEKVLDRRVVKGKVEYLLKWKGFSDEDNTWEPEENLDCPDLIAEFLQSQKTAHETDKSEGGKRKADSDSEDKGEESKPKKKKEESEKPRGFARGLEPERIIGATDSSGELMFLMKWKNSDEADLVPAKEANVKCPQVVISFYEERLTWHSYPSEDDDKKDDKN
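HP1-beta protein (50 nM final) preincubated 30 min at room temperature with biotinylated H3(1-18)K9me3 peptide (50 nM) in PBS pH 7.4, 0.01% Tween-20, then compound added for 30 min. AlphaScreen streptavidin donor/nickel chelate acceptor beads (10 ug/mL final), 30 min dark, luminescence read.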
L3MBTL1 block – qHTS Assay for the Inhibitors of L3MBTL1. AlphaScreen L3MBTL1–H3K9me1 peptide binding. Potency, µM (titrated, usually from 57.1 µM), for inactives: top-dose activity, negative = inhibition, most hits filed as inhibitors. 230,000 compounds, 0.66% hits. Lethal(3)malignant brain tumor-like protein 1 (Homo sapiens), Q9Y468; note: potency is the fitted concentration of half-maximal effect; % is set by controls: 0 for no effect and ±100 for the full control effect; nearly all actives have a fitted effect of over 60% in size
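Read-out is AlphaScreen signal from streptavidin donor and nickel chelate acceptor beads (10 ug/mL final each) bridging L3MBTL1 (50 nM) and biotinylated K9-monomethylated H3(1-15) peptide (75 nM), after 30 min compound exposure at room temperature.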
JMJD2E inh – qHTS Assay for Inhibitors of Human Jumonji Domain Containing 2E (JMJD2E); AID 2147, 2009; JMJD2E catalytic domain, FDH-coupled NADH fluorescence (FDH is formaldehyde dehydrogenase); 230,000 compounds, 1.6% hits; Potency, µM (top dose mostly 57.1 µM), inactives show at the highest dose activity change, negative = inhibition, usual class: inhibitors; active = well fitted inhibition curve with a large enough effect, not every such curve was filed as active; inconclusive = small, poorly fitted or top-dose-only effect, or another doubt; inactive = no such curve, though single readings can be large or run the other way;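 note: potency is the fitted concentration of half-maximal effect; 0% = wells with enzyme and -100% = buffer wells without enzyme; nearly all actives have a fitted effect of over 50% in size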
PI5P4Ka inh – qHTS for Inhibitors of phosphatidylinositol 5-phosphate 4-kinase (PI5P4K); AID 652105, 2013; 330,000 compounds, 1.2% hits; PI5P4Kalpha enzyme, ADP-Glo luminescence, 60 min; stronger effect = lower value; max response, %; active = max response of -50% or lower; inconclusive = between -30% and -50%; inactive = -30% or higher; note: value at the top dose of about 77 µM; % is set by controls: 0 for no effect and ±100 for the full control effect
Target sequence (P48426 whole entry, looked up): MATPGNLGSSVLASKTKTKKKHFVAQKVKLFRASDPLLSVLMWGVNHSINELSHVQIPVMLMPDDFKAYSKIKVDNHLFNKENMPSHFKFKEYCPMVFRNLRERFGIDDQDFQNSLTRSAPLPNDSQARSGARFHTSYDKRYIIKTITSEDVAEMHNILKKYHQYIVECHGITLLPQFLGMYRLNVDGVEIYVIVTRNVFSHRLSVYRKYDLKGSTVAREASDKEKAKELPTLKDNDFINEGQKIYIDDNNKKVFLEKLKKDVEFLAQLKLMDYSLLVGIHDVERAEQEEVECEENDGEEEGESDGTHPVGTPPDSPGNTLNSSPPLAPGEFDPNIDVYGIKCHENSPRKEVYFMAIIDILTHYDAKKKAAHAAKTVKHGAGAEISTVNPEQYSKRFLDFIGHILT
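PI5P4Kalpha ADP-Glo assay; 5 microM ATP final; 60 min RT reaction; HEPES pH 7.4/EGTA/CHAPS, 5% DMSO; controls lacking substrate or enzyme; luminescent end-point.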
BAZ2B block – qHTS Assay for Inhibitors of BAZ2B | 360,000 compounds, 4.4% hits | AlphaScreen BAZ2B-H3K14Ac peptide displacement | Potency, µM (titrated, usually from 114 µM), inactives show at the top dose activity change, negative = inhibition, actives largely listed as inhibitors; note: potency is the fitted concentration of half-maximal effect; % is set by controls: 0 for no effect and ±100 for the full control effect; nearly all actives have a fitted effect of over 60% in size
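AlphaScreen luminescence quantifies BAZ2B engagement of H3K14Ac peptide; the protein and biotinylated peptide are both at 50 nM final, buffer PBS pH 7.4 with 0.01% Tween-20, all steps at room temperature.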
ADP-Glo counter – qHTS for Inhibitors of PI5P4K: ADP-Glo counter assay | shares compounds with PI5P4Ka inh | 1,100 tested, under 10 active | Potency, µM (highest dose often 76.9 µM), without a hit: top-dose activity change, negative = inhibition, usual class: inhibitors | ADP-Glo detection counter-screen, luciferase luminescence, no enzyme | AID 743285, 2014
Numbers without * were called inactive; ? = inconclusive; nt = no result given; [ ] = dose if it differs, or a comment. Unless noted, calls come from the whole dose curve; as a rule, active = well fitted curve in the direction sought with a large enough effect; inconclusive = small, poorly fitted or top-dose-only effect, or another doubt; inactive = no such curve, though single readings can be large; an effect the other way counts as inactive or inconclusive.

SMILES | JMJD2A Tudor | HP1b chromo inh | L3MBTL1 block | JMJD2E inh | PI5P4Ka inh | BAZ2B block | ADP-Glo counter
COc1ccc2nc(SCC(=O)N3CCN(c4ccc(F)cc4)CC3)c(C#N)cc2c1 | ? | ? | 0% | -12% | -50* | 8% | 6%
CC(C)NC(=O)c1onc(CSc2ccccc2F)c1C(=O)O | ? | -2% | 7% | 6% | -66* | -38% | 0%
COC(=O)CCC(=O)OC1(C)C(=O)C2=CN(CC3CC3)C(c3ccc(OC)cc3)=CC2=C(Br)C1=O (centres undefined) | ? | -12% | nt | 13µM* | -53* | -38% | -6%
O=C(CCC(=O)N1CCN(c2ccccn2)CC1)c1ccc(Cl)s1 | -26% | 17% | 66% | nt | -55* | -15% | -3%
CCc1ccc(C2/C=C\CNC(c3ccccc3)C(=O)N2Cc2ccc(C)cc2)cc1 (centres undefined) | -20% | 38% | nt | nt | nt | nt | nt
Cc1ccc(OCCOCCOc2cccc3cccnc23)c(Br)c1 | -1%[57.1 µM] | ? | 3% | ? | -6 | 9% | nt
CC1CCCCC12NC(=O)N(CC(=O)Nc1sc3c(c1C(N)=O)CCC3)C2=O (centres undefined) | -26% | 15% | nt | ? | -60* | ? | 0%
COC(=O)c1c(-c2ccccc2)c[nH]c1C | -6% | 4% | -1% | -12% | 1 | ? | nt
Cc1nc2sc3c(c2c(=O)[nH]1)CCCC3 | -12% | 27% | -5% | 1% | -7 | -2% | nt
CCC(=O)OC1(C)C(=O)C2=COC(c3ccc(OC)cc3)=CC2=C(Br)C1=O (centres undefined) | ? | -8% | nt | 7% | -72* | ? | -6%
CN1OC[C@@H]2CN3C(=O)N(c4cccc5ccccc45)c4ccccc4[C@@H]3C[C@@H]21 | nt | nt | nt | nt | -53* | nt | 1%
Cc1ccc2nc(N(CCCN(C)C)C(=O)c3ccc4c(c3)CCCC4)sc2c1 | ? | ? | -18% | -6% | -2 | ? | nt
C#CCOCCOCCOCCNc1nc(N2CCN(C(=O)[C@H](CCCCN)n3cc(CN)nn3)CC2)nc(N2CCN(C(=O)[C@H](CCC(=O)O)n3cc(CN)nn3)CC2)n1 | ? | 37% | 1% | nt | 1 | nt | nt
COc1ccc(-c2nc3c(C#N)c[nH]n3c2NC2CCCCC2)cc1 | -21% | 3% | nt | nt | nt | 2% | nt
Cc1ccc(C)c(OCCCN2CCNCC2)c1 | -25% | 23% | 0% | nt | 8 | -2% | nt
O=[N+]([O-])c1ccc(-c2cc(-c3ccc(Cl)cc3)n[nH]2)cc1 | ? | 183% | -1% | -1% | -69* | -37% | 2%
COc1cc(F)c(S(=O)(=O)N2CCN(S(=O)(=O)c3ccc4c(c3)OCCO4)CC2)c(F)c1 | -7% | nt | nt | nt | nt | nt | nt
COC(=O)c1sccc1S(=O)(=O)N(CC(=O)Nc1cccc(C)c1C)c1ccc(C)c(C)c1 | -9% | 27% | nt | nt | nt | -8% | nt
Cc1ccc(C)c(NC(=S)NCCSc2ccc(Cl)cc2)c1 | -13% | 30% | -13% | 6% | 18 | ? | nt
Nc1nc(NCc2ccccc2)nc(Nc2cccc(F)c2)c1[N+](=O)[O-] | -18% | 4% | ? | 2% | nt | -4% | nt
CC1=NN(C(=O)COc2ccc(C)c(C)c2)C(O)(c2ccccc2)C1 (centres undefined) | -20% | 17%[57 µM] | 4% | -4% | 1 | -9% | nt
O=C(CSc1nnc(-c2ccc(OC(F)F)cc2)o1)NC(=O)NCc1ccco1 | ? | 10% | ? | -3% | -54* | 50µM* | -3%
O=C(NCCc1ccc(Cl)cc1)c1cccn1-c1nnc(N2CCCCC2)s1 | -35% | -5% | nt | nt | nt | -22% | nt
Cn1c(CN2CCOCC2)nc2cc(NC(=O)c3ccccc3[N+](=O)[O-])ccc21 | 0% | 33% | nt | nt | nt | -10% | nt
NC(=O)c1ccsc1NC(=O)COC(=O)c1ccccc1F | -8% | 18% | -7% | nt | -54* | 11% | -10%
SMILES | JMJD2A Tudor | HP1b chromo inh | L3MBTL1 block | JMJD2E inh | PI5P4Ka inh | BAZ2B block | ADP-Glo counter
Cc1cc(Cl)ccc1OCCn1cncn1 | -2% | 40% | nt | 2% | -3 | -1% | nt
CCOc1ccccc1NC(=O)Nc1nnc(N(C)Cc2ccccc2)s1 | -30% | 5% | nt | nt | nt | -16% | nt
Cc1nc2ccccc2nc1OCC(=O)NCc1ccc2c(c1)OCO2 | ? | -11% | -2% | -13% | -62* | -5% | -14%
Nc1cc2c(cc1[N+](=O)[O-])OCCO2 | -19% | 13% | -4% | -2% | -7 | -6% | nt
COCCNC(=O)c1cc(-c2ccccc2)sc1N | nt | nt | nt | nt | -63* | nt | -5%
N#Cc1c(SCC(=O)Nc2nncs2)sc2c(O)cc(=O)[nH]c12 | 25µM* | ? | nt | nt | -76* | 10µM* | 1%
CN(C(=O)COC(=O)c1cc([N+](=O)[O-])ccc1Cl)c1ccccc1 | -31% | 3% | nt | nt | 7 | -25% | nt
Cc1cccc(NC(c2ccc(O)cc2)c2ccc3ccc(C)nc3c2O)n1 (centres undefined) | 45µM* | ? | nt | ? | -52* | ? | -9%
O=C(Cn1cnc2scc(-c3cccc([N+](=O)[O-])c3)c2c1=O)NCc1ccco1 | 22µM* | ? | nt | -4% | -94* | 45µM* | 4%
CCc1ccc(-n2c(C)nc3cc(C(=O)NCCc4ccccc4)ccc32)cc1 | -28% | 29% | nt | nt | nt | -15% | nt
CN(C)c1ccc(/C=N/N2CCN(c3ccccn3)CC2)cc1 | -28% | 6% | -18% | -21% | -3 | -28% | nt
COc1ccc(NC(=O)CSC2=Nc3ccccc3C3=NC(CCC(=O)NCc4ccco4)C(=O)N23)cc1 (centres undefined) | -8% | 29% | nt | nt | nt | -3% | nt
COC(=O)c1cc(C(=O)OC)n(Cc2ccc(F)cc2)c1C | 8% | 27% | 14% | 0% | 4 | 2% | nt
CCOc1cc(/C=C(\C#N)C(=O)Nc2ccc(C)cc2)ccc1OCc1cc(=O)n2nc(CC)sc2n1 | -20% | 15% | nt | nt | nt | 1% | nt
O=C(CSc1n[nH]c(-c2cccnc2)n1)OC1CCCCC1 | 22µM* | -9% | -3% | 5% | -66* | -21% | -8%
O=C(Nc1nnc(-c2ccc(Cl)cc2)o1)c1nc2ccccc2s1 | -28% | 28% | 16% | 3% | -50* | -34% | -1%
O=C(NCc1ccccc1)C(c1ccc(-c2ccccc2)cc1)n1c(=O)c(-c2ccco2)nc2ccccc21 (centres undefined) | nt | nt | nt | nt | -73* | nt | -7%
OC(c1ccc(Cl)c(F)c1)c1ncc(-c2ccc(Oc3ccccc3)cc2)[nH]1 (centres undefined) | nt | nt | nt | nt | -57* | nt | -5%

Compound activity deposited in PubChem BioAssay by National Center for Advancing Translational Sciences (NCATS).
